Among the data in PubChem BioAssay (NCI) are growth values, retold here.

The structures appear in SMILES notation. The panel holds about 83,000 compounds, 20% with a hit somewhere; the sample as a whole holds those more often.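 96-well plates, one dose, 48 hours. Percent growth reported; active if below 10.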 Values without a mark were called inactive. Calls of active or inactive are those of the source.

The test concerns MDA-MB-468 breast. The experiment in a line: NCI-60 one-dose screen, 48 h (100 = growth as untreated, 0 = no growth, -100 = all killed). The following applies: 10 µM unless noted.
For the compound `N#CCCc1ccc(O)cc1`, the growth was 104%.

For `CCCCCCCCOc1ccc(/C=N/Nc2cc(C)nc3ccc(Br)cc23)cc1`, the growth is 90%.

Turning to `O=C1Cc2cc(CCn3cncn3)c(Cl)cc2N1`, the growth was 35.1%.

For the compound `Cc1cc(=O)n2nc(-c3cn(C)c4ccc(Cl)cc34)sc2n1`, the growth was -42.5% (active).

On to `CC(=O)c1cc2c(N)c(C(=O)Nc3cccc(Cl)c3)sc2nc1C`, for which the growth was 45.3%.

With `COc1cc2oc3cc(=O)cc4oc(-c5ccccc5)cc(c2c2c1CCC(c1ccccc1)O2)c43` (centres undefined), the growth is 61.8%.

On to `NC(Cc1ccc(O)cc1)C(=O)N/N=C/c1ccccc1O` (centres undefined), for which the growth is 108%.

`Cc1ccc(-c2nc3nc(-c4ccccc4)nc(N4CCNCC4)c3o2)cc1`: the growth was -87.2% (active).

Regarding `NC1(N)C=CC2=C(C=C1)C1(N)C3=C(C=CC(N)(N)C=C3)N2C2(N)C3=C(C=CC(N)(N)C=C3)N1C1=C2C=CC(N)(N)C=C1`, the growth is 72.3%.

Turning to `Cc1cc(-c2ccc(N=Nc3c(S(=O)(=O)O)cc4cc(S(=O)(=O)O)cc(O)c4c3O)c(C)c2)ccc1N=Nc1c(S(=O)(=O)O)cc2cc(S(=O)(=O)O)cc(O)c2c1O`, the growth is 109%.

Regarding `COc1ccccc1NC(=O)c1ccc(/C=C/C(=O)c2nccn2C)cc1`, the growth is -40.7% (active).

On to `COc1ccc(/C=C2/C(=O)Nc3cc(Cl)c(-c4csc(N)n4)cc32)cc1`, for which the growth is 0.87% (active).

With `COc1cc(C2C=C(c3cccc(NC(C)=O)c3)Nc3ncnn32)cc(OC)c1OC` (centres undefined), the growth is 13.4%.

Regarding `NS(=O)(=O)c1ccc(CCn2c(SCC(=O)N/N=C/c3ccccc3O)nc3ccccc3c2=O)cc1`, the growth was 59.1%.

Take `COc1cc(OCc2cccc(Br)c2C)cc(OC)c1C=O`: the growth was 20.8%.

For `C#CCOC(=O)Nc1ccccc1`, the growth is 117%.

Turning to `O=c1c2cc(Br)cc(Br)c2nc(-c2ccc(Cl)cc2)n1/N=C/c1cccc(F)c1`, the growth is 62.6%.

Turning to `COc1ccc2c(c1)c(-c1nc(-c3c[nH]c4ncccc34)cs1)cn2C`, the growth is -5.16% (active).

Take `O=C(/C=C1\C(=O)N(Cc2ccccc2)c2ccccc21)c1ccc(OCCN2CCCCC2)cc1`: the growth was 19.6%.

Regarding `COc1cccc(-c2nn(-c3ccccc3)cc2-c2ccnc(NCCNS(=O)(=O)c3ccc(C(F)(F)F)cc3)c2)c1`, the growth is 9.78% (active).

For `CO[C@H](C(=O)[C@@H](O)[C@@H](C)O)[C@@H]1Cc2cc3cc(O[C@H]4C[C@@H](O[C@H]5C[C@@H](O)[C@H](O)C(C)O5)[C@H](O)C(C)O4)c(C)c(O)c3c(O)c2C(=O)[C@H]1O[C@H]1C[C@@H](O[C@H]2C[C@@H](O[C@H]3C[C@@H](OC)[C@H](O)C(C)O3)[C@@H](O)C(C)O2)C(O)(O)C(C)O1` (some centres undefined), the growth was -30.2% (active).

Take `c1csc(-c2[nH]nc3c2CCc2ccccc2-3)c1`: the growth was -18.7% (active).

On to `O=C1/C(=C\c2cn(C(=O)c3ccc(Cl)cc3)c3ccccc23)c2ccccc2N1c1c(Cl)cccc1Cl`, for which the growth was 97.7%.

On to `O=S(=O)(O)CC(O)CN1CCN(CCO)CC1` (centres undefined), for which the growth was 105%.

`OC(CSc1ccccc1)CN1CCN(c2cccc(Cl)c2)CC1` (centres undefined): the growth was 96.8%.

Take `O=C(CSc1nc2ccccc2c(=O)n1-c1ccc(Cl)cc1)N/N=C/c1ccc(N2CCCCC2)cc1`: the growth is 79.5%.

Regarding `CC[C@@H](C(=O)[C@H](C)[C@H](O)[C@@H](C)[C@H]1O[C@H]([C@@H](CC)C(=O)N(CC)CC)CC[C@H]1C)C1O[C@]2(C=C[C@@H](O)[C@]3(CC[C@@](C)([C@H]4CC[C@](O)(CC)[C@H](C)O4)O3)O2)[C@H](C)C[C@@H]1C` (some centres undefined), the growth was -18.3% (active).

Regarding `OCC1OC(n2cnc3c(NCc4ccco4)ncnc32)C(O)C1O` (centres undefined), the growth is -82.8% (active).

Consider `N#CCCN=Nc1c(O)[nH]c2ccc([N+](=O)[O-])cc12`, for which the growth was 99.7%.

As to `FC(F)(F)c1cc(Br)cc(-c2cc(-c3ccc4c(c3)OCCO4)[nH]n2)c1`, the growth was 40.6%.

`CCCNC(=O)Oc1ccc(/C(=C(\C)c2ccccc2)c2ccc(OCCCN(C)C)cc2)cc1`: the growth is 83.4%.

With `CCC(C(=O)[C@@H](C)[C@@H](O)[C@H](C)[C@@H]1O[C@@H]([C@@H](CC)C(=O)ONC(=O)c2ccccc2)CC[C@@H]1C)[C@H]1O[C@]2(C=CC(=O)[C@]3(CC[C@@](C)([C@H]4CC[C@](O)(CC)[C@H](C)O4)O3)O2)[C@H](C)C[C@@H]1C` (some centres undefined), the growth is -33.2% (active).

With `O=C1Cc2ccccc2C(=O)N1`, the growth is 45.8%.

As for `Cc1nnc(-c2ccc3c(c2)nc(/C=C/c2ccccc2)n3C2CCCCC2)o1`, the growth is 91.3%.

Take `S=C1CC(=S)NC(=S)N1`: the growth is 95.8%.

Consider `CCSc1nc2ccccc2o1`, for which the growth is 111%.

Consider `COc1ccc2c(c1)C=CC1(O2)Oc2ccc(OC)cc2C=C1C` (centres undefined), for which the growth is 47.3%.

For the compound `COc1ccc(/C=C2\Oc3cc(OCCCCN4CCCC4)ccc3C2=O)cc1`, the growth was 74.5%.

As for `C#Cc1nc(C2=C(C)C(O)CC2)cs1` (centres undefined), the growth is -91.7% (active).
